# Measurements from PubChem BioAssay (NCATS).
# Inconclusive results are not listed. Calls of active or inactive are those of the source. Calls follow the shape of the dose curve; as a rule, active = well fitted activation curve with a large enough effect; inconclusive = small, poorly fitted or top-dose-only effect; inactive = no such curve, though single readings can be large or run the other way.
# Target: Cellular tumor antigen p53 (Homo sapiens) (UniProt P04637)
# Test: Primary qHTS for small molecule compounds that upregulate eGFP-tagged delta133p53alpha (in N-terminal) cells. (AID 2060322);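 also: series mostly up to about 56 µM; 0% = DMSO vehicle and 100% = reference activator; nearly all actives have a fitted effect of over 75% in size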
# Settings: NCI-H358 eGFP-delta133p53alpha fluorescence, 24 h; activation: active compounds read high
# How it was run: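 NCI-H358 cells pre-induced 24 h with 10 ng/ml doxycycline to express N-terminal eGFP-delta133p53alpha, then dosed 24 h at 37C without doxycycline; fixed, Hoechst-stained, GFP intensity by laser scanning cytometry, normalized to DMSO (0%) and 57.5 uM 5-azacytidine (100%).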
# Chain of Cellular tumor antigen p53 (Homo sapiens) (P04637 whole entry, looked up): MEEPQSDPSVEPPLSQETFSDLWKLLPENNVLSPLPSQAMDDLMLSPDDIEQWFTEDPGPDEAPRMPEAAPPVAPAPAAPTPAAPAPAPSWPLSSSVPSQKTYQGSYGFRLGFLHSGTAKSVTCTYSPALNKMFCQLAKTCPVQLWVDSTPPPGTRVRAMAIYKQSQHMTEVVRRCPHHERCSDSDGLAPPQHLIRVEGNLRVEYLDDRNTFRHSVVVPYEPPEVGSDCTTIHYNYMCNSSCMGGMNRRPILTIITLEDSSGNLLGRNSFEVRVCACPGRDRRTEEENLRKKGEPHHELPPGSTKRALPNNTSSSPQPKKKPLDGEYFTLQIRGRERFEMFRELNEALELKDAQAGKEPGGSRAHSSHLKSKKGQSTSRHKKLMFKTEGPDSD
row,SMILES,activation
1,C[C@@H]1O[C@@H](O[C@H]2[C@H](OC(=O)[C@]34CCC(C)(C)C[C@H]3C3=CCC5[C@@]6(C)C[C@H](O)[C@H](O[C@@H]7O[C@H](CO[C@@H]8OC[C@H](O)[C@H](O)[C@H]8O)[C@@H](O)[C@H](O)[C@H]7O)C(C)(C)C6CC[C@@]5(C)[C@]3(C)C[C@H]4O)OC[C@@H](O)[C@@H]2O)[C@H](O)[C@H](O[C@@H]2OC[C@](O)(CO)[C@H]2O)[C@H]1O[C@@H]1OC[C@H](O)[C@H](O[C@@H]2OC[C@@H](O)[C@H](O)[C@H]2O)[C@H]1O (some centres not stated),8.93% (inactive)
2,COC12CC3C(C(C)C1=CC(=O)O2)C(O)C(OC(C)=O)C1C(C)(C)C(OC(C)=O)CCC31C (configuration not stated),-3.05% (inactive)
3,O=C(Nc1ccc(N(Cc2ccsc2)C(=O)Cn2nnc3ccccc32)cc1)C1CC1,11.6% (inactive)
4,O=S(=O)(c1ccc(Cl)cc1)N1CCN(c2ccnc3cc(Cl)ccc23)CC1,-12.5% (inactive)
5,CC1(C)C2CC=C(COC3OC(COC4OCC(O)(CO)C4O)C(O)C(O)C3O)C1C2 (configuration not stated),18.3% (inactive)
6,CC(C)(O)c1ccc2c(c1)C(O)C[C@H]1[C@](C)(C(=O)O)CCC[C@]21C (some centres not stated),3.57% (inactive)
7,Cc1ccccc1C(=O)N1CC/C(=N\OS(=O)(=O)O)c2ccc(Cl)cc21,-1.67% (inactive)
8,C[C@H](N)C(=O)N[C@@H](Cc1ccc(O)cc1)C(=O)N1CCC[C@H]1C(=O)NCC(=O)N[C@@H](CCCCN)C(=O)N[C@@H](Cc1ccccc1)C(N)=O,-5.67% (inactive)
9,C=C1C(=O)O[C@H](CCC)[C@H]1C(=O)O,-1.67% (inactive)
10,CCOC(=O)c1cnn(-c2ccccc2)c1NC(=O)c1cc2nc(-c3ccco3)cc(C(F)(F)Cl)n2n1,0.955% (inactive)
11,O[C@@](Cc1ncc(CC2(C(F)(F)F)CC2)[nH]1)(c1ccc(-n2cccn2)cc1)C(F)(F)F,-3% (inactive)
12,[N-]=[N+]=N[C@]1(CO)O[C@@H](n2ccc(=O)[nH]c2=O)[C@@H](O)[C@@H]1O,7% (inactive)
13,O=C(OC[C@H]1O[C@H](O[C@]2(CO)O[C@H](CO)[C@@H](O)[C@@H]2O)[C@H](O)[C@@H](O)[C@@H]1O)c1ccc(O)cc1,-2.68% (inactive)
14,N#CCc1ccc(O)cc1O[C@@H]1O[C@H](CO)[C@@H](O)[C@H](O)[C@H]1O,-11.6% (inactive)
15,CC1CCC2C(=CCC(O)C2(C)C)C1(C)Cc1c(O)cc(CO)c(C=O)c1O (configuration not stated),9.92% (inactive)
16,CC(=O)OC1C(O)CC2(C)C(CCC(C)C23Cc2c(O)cc(CO)c(C=O)c2O3)C1(C)C (configuration not stated),6.87% (inactive)
17,C[C@@H]1CC[C@]2(C)C3(C)CC[C@@]2(OC3=O)[C@@]12C[C@H](c1ccoc1)OC2=O,26.7% (inactive)
18,C[C@@]12CC3(S(=O)(=O)O)OC(O1)[C@]1(COC(=O)c4ccccc4)[C@H]3C[C@]21O[C@@H]1O[C@H](CO)[C@@H](O)[C@H](O)[C@H]1O,14.5% (inactive)
19,CC(C)C1(O[C@@H]2O[C@H](CO)[C@@H](O)[C@H](O)[C@H]2O)CC=C(CO)CC1 (some centres not stated),17.9% (inactive)
20,C[C@@H]1O[C@@H](O[C@H]2[C@@H]3C=CO[C@@H](O[C@@H]4O[C@H](CO)[C@@H](O)[C@H](O)[C@H]4O)[C@@H]3[C@@]3(CO)O[C@@H]23)[C@H](O)[C@H](OC(=O)/C=C/c2ccc(O)cc2)[C@H]1OC(=O)/C=C/c1ccc(O)cc1,-13% (inactive)
21,C=C1CCC2C(C)(C)C(O)CCC2(C)C1CCC(C)CCOC(=O)CCC(=O)O (configuration not stated),-3.82% (inactive)
22,COc1cc(/C=C/c2ccccc2)c(C(=O)O)c(O)c1CC=C(C)C,-9.82% (inactive)
23,O=C(C[C@@H]1C(C(=O)O)=CO[C@@H](O[C@@H]2O[C@H](CO)[C@@H](O)[C@H](O)[C@H]2O)/C1=C\CO)OCCc1ccc(O)cc1,1.53% (inactive)
24,COc1cc(/C=C/C(=O)O[C@@H]2C[C@@](O)(C(=O)O)C[C@@H](O)[C@@H]2O)ccc1O,-1.53% (inactive)
25,COC1CC/C=C(\C)C(=O)Nc2cc(O)cc(c2)CC(C)CC(OC)C(O)C(C)/C=C(\C)C1OC(N)=O (configuration not stated),6.87% (inactive)
26,C=C1C(OC(C)=O)CCC2(C)CCC(C(C)(C)O)CC12 (configuration not stated),-3.05% (inactive)
27,CC1(C)CC[C@]2(C(=O)O[C@@H]3O[C@H](CO[C@@H]4O[C@H](CO)[C@@H](O)[C@H](O)[C@H]4O[C@@H]4O[C@H](CO)[C@@H](O)[C@H](O)[C@H]4O)[C@@H](O)[C@H](O[C@@H]4O[C@H](CO)[C@@H](O)[C@H](O)[C@H]4O)[C@H]3O)CC[C@]3(C)C(=CCC4[C@@]5(C)CC[C@@H](O)[C@@](C)(C(=O)O[C@@H]6O[C@H](CO)[C@@H](O)[C@H](O)[C@H]6O)C5CC[C@]43C)[C@@H]2C1 (some centres not stated),-7.63% (inactive)
